Among all 230,000 compounds or so, about 1,000 (0.43%) were called active. A call without a number means that no potency is given here. The sample as a whole holds a higher share of actives than the screen did. Values without a mark were called inactive. Calls come from the whole dose curve; as a rule, active = well fitted inhibition curve with a large enough effect (not every such curve was filed as active); inactive = no such curve, though single readings can be large or run the other way.
Potency is the fitted concentration of half-maximal effect.

Chain of Guanine nucleotide-binding protein G(i) subunit alpha-1 (Homo sapiens) (P63096 whole entry, looked up): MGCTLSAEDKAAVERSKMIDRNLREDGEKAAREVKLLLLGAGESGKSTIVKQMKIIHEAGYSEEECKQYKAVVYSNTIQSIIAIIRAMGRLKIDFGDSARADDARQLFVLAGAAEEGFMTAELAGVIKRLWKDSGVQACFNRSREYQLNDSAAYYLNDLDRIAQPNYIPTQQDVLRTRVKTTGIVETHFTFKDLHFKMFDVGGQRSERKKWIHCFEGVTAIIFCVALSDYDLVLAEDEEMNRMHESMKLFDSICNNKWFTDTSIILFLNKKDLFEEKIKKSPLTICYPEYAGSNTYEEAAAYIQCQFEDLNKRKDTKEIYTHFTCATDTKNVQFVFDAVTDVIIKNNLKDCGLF

In the assay the target is Guanine nucleotide-binding protein G(i) subunit alpha-1 (Homo sapiens) (UniProt P63096). As to the kind of experiment: qHTS Assay for Inhibitors of RGS12 GoLoco Motif Activity (Red Fluorophore). Note: nearly all actives have a fitted effect of over 30% in size. The settings on record: Gai1:RGS12 GoLoco peptide FP, rhodamine, 10 min; series mostly up to 61.6 µM. An excerpt:
Assay Submitter: Siderovski, David P, University of North Carolina at Chapel Hill
Screening Center PI: Austin, C.P.
Screening Center: NIH Chemical Genomics Center [NCGC]
G-protein-coupled receptors (GPCRs) are major targets for drug discovery. The regulator of G-protein signaling (RGS)-protein family has important roles in GPCR signal transduction. RGS proteins contain a conserved RGS-box, which is often accompanied by other signaling regulatory elements. RGS proteins accelerate the deactivation of G proteins to reduce GPCR signaling; however, some also have an effector function and transmit signals. Combining GPCR agonists with RGS inhibitors should potentiate responses, and could markedly increase the agonist's regional specificity. The diversity of RGS proteins with highly localized and dynamically regulated distributions in brain makes them attractive targets for pharmacotherapy of central nervous system disorders. […] A complex of Gai1 and fluorescently labeled G-alpha-binding peptide (the "GoLoco motif") derived from RGS12 is incubated with library members. Inhibitors of the binding are detected by a decrease in the fluorescence polarization (FP) of the fluorophore. Protein was supplied by Prof. David Siderovski, University of North Carolina at Chapel Hill.
Assay Buffer: 10 mM Tris-HCl, 150 mM NaCl, 0.1 mM GDP (prepared fresh), and 0.05% NP40 at pH 7.5.
15 nM Rhodamine labeled peptide/25 nM protein in columns 1, 2, 5 - 48. Titration of unlabeled peptide control ([H][…][NH2], custom synthesized and HPLC-purified by Tufts University Core Facility) from 20 mM, then 1:2 dilution, 16-point in duplicate, pin-transferred to column 2, rows 1 to 32. Column 1 is neutral.
Rhodamine-labeled peptide (Rhodamine-[…]-NH2) was custom-synthesized and HPLC-purified by Invitrogen (Carlsbad, CA).
Four uL of reagents were dispensed to 1536-well Greiner black solid-bottom plates. Compounds and controls (23 nL) were transferred via Kalypsys PinTool. The plates were incubated for 10 min at room temperature, and then read on ViewLux (Perkin-Elmer) High-throughput CCD imager using BODIPY for the rhodamine-labeled decapeptide probe. During dispense, reagent bottles were kept submerged into 4 deg C water bath and all liquid lines were covered with aluminum foil to minimize probe and protein degradation. All screening operations were performed on a Kalypsys robotic system (Kalypsys, Inc., San Diego, CA) containing one RX-130 and two RX-90 anthropomorphic robotic arms.
For orientation: In qHTS, concentration-response curves come from the screen itself.
With `C=CC(=O)c1ccc2ccccc2c1`, the Potency entry was “inactive”.
Consider `CC(=O)c1ccc(OCCN2CCOCC2)cc1`, for which the Potency result is “inactive”.
Same read-out and setting: the value for `CCOC(=O)c1cc2n(c1N)-c1ccccc1C2=O` was 17.8 µM (active).
In the case of `CCOc1ccc(C(O)Cn2c(=N)n(CCN3CCCCC3)c3ccccc32)cc1` (centres undefined), the Potency result is “inactive”.
Regarding `Cc1nn(-c2cc(Cl)ccc2N)c(=O)c2ccccc12`, the Potency result was “inactive”.
For `CC(N)(C(=O)O)c1ccc(-c2nn[nH]n2)cc1` (centres undefined), the Potency entry is “inactive”.
Still for that read-out and setting: the value for `O=C(/C=C/NCc1ccc(F)cc1)c1ccccc1` was “inactive”; that for `CCOC(=O)c1cnc(SC)nc1Sc1ccc(Cl)cc1Cl` was “inactive”; that for `NCCCCC(N)C(=O)O` (centres undefined) was “inactive”.
On the same count and under the same terms, with `COc1ccc(-c2nc(CS(=O)CC(=O)N3CCc4ccccc4C3)c(C)o2)cc1` (centres undefined) the entry was “inactive”.
For the compound `NC(=O)C(=O)N/N=C/c1ccc([N+](=O)[O-])o1`, the Potency entry is “inactive”.
Still for that read-out and setting: the value for `CCOC(=O)c1c(NC(=S)NC)sc2c1CCCC2` was “inactive”; that for `O=C(c1ccncc1)N1CCN(c2ccc3ccccc3n2)CC1` was “inactive”.
In the case of `CCOC(=O)c1c(N)sc(C(C)=O)c1C`, the Potency result is “inactive”.
Regarding `C[C@@]12CCC(=O)C=C1CC[C@H]1C2[C@@H](O)C[C@]2(C)[C@@H]1CC[C@@]2(O)C(=O)COC(=O)C1CCCC1` (some centres undefined), the activity, negative = inhibition was -1.69% [at 14.2 µM].
Take `O=C(CSc1nc2ccccc2s1)Nc1ccc(C(=O)O)cc1`: the Potency result is “inactive”.
Consider `CCOc1ccc(N=NS(=O)(=O)O)cc1`, for which the activity, negative = inhibition is -17.6% [at 14.2 µM].
For the compound `CCc1nnc(NC(=O)c2c(O)c3c([nH]c2=O)CCCC3)s1`, the Potency entry was “inactive”.
As to `Cc1ccccc1-c1n[nH]c(=S)n1/N=C/c1ccc(-c2ccccc2Br)o1`, the Potency result was “inactive”.
On to `C[C@]12CC[C@@H]3c4ccc(O)cc4C[C@@H](CCCCCCCCCS(=O)CCCC(F)(F)C(F)(F)F)C3[C@@H]1CC[C@@H]2O` (some centres undefined), for which the Potency entry is “inactive”.
In the case of `C[n+]1ccc(/C=C/c2c[nH]c3ccccc23)cc1`, the Potency was 0.562 µM (active).
On to `CC/C=C\C/C=C\C/C=C\C/C=C\C/C=C\C/C=C\CCC(=O)NCCc1ccc(O)c(O)c1`, for which the Potency result was “inactive”.
Consider `Cc1ccc(CCCOC(=O)C[N+]2(C)CCCCC2)cc1`, for which the Potency result was “inactive”.
The same measure, in the same setting: the value for `O=P(O)(CN1CCCCCC1)C1Cc2ccccc2C1` was “inactive”; that for `O=C(NCc1cc(C(F)(F)F)cc(C(F)(F)F)c1)C1CC(c2cccc(F)c2)=NO1` (centres undefined) was “inactive”; that for `COc1ccc(C)cc1-n1nnnc1SCc1nc2ccccc2c(=O)[nH]1` was “inactive”.
For the compound `C=C1O[C@@](CO)(n2cnc3c(N)ncnc32)[C@H](O)[C@@H]1O`, the Potency entry was “inactive”.
On the same count and under the same terms, with `COc1ccc(S(=O)(=O)N2CN(CCc3ccc(OC)c(OC)c3)c3nc4ccccc4nc32)cc1` the entry was “inactive”.
Turning to `Cc1csc(-c2coc3cc(O[C@@H]4O[C@H](CO)[C@@H](O)[C@@H](O)[C@H]4O)ccc3c2=O)n1`, the Potency result is “inactive”.
Still for that read-out and setting: the value for `Clc1ccc(CSc2nnc3c(n2)[nH]c2ccccc23)cc1` was “inactive”; that for `Cc1cccc(N2C(=O)SC(SC(=Nc3ccccc3)Nc3ccccc3)C2=O)c1` (centres undefined) was “inactive”.
Same read-out and setting: with `CCOC(=O)N1CCC(N(CCOC)C(=O)Nc2ccc(C)c(C)c2)CC1` the entry was “inactive”.
On the same count and under the same terms, the value for `Cc1ccccc1C1=N/C(=C/c2cccnc2)C(=O)O1` was “inactive”.
For the compound `COC(c1ccccc1)(c1ccccc1)C(Oc1nc(C)cc(C)n1)C(=O)O` (centres undefined), the Potency entry is “inactive”.
On the same count and under the same terms, the value for `NC(=O)c1nsc(C(=O)N(CC(=O)NCc2ccc(F)cc2)Cc2ccco2)c1N` was “inactive”.
Same read-out and setting: the value for `O=C(NCc1ccccn1)c1c(O)c2c([nH]c1=O)CCCC2` was “inactive”; that for `Cc1ccc2[nH]c(=O)c(CN(CCCN(C)C)C(=O)Nc3cccc(Cl)c3)cc2c1` was “inactive”.
`CCCc1ccc(-c2c(C)sc(NC(=O)c3ccnn3C)c2C#N)cc1`: the Potency entry was “inactive”.
Same read-out and setting: the value for `COCCOC(=O)c1sc(=S)n(CCOC)c1N` was 12.6 µM (active).
Still for that read-out and setting: with `CC#CC[N+](C)(C)CCCCCC` the entry was “inactive”.
On to `Cc1nn(C)cc1N1C(=O)c2cccc3c(N)ccc(c23)C1=O`, for which the Potency is 14.1 µM (active).
As to `Cc1ccccc1-n1nnnc1SCCCC(=O)c1ccc(F)cc1`, the Potency result was “inactive”.
As for `C[N+]1(CC(O)COc2ccccc2)CCN(C(=O)c2ccc([N+](=O)[O-])cc2)CC1` (centres undefined), the Potency is 12.6 µM (active).
In the case of `O=[N+]([O-])c1ccc(N2CCN(CC(O)COc3ccccc3)CC2)cc1` (centres undefined), the Potency entry is “inactive”.
Still for that read-out and setting: with `Cc1cc2nc3c(=O)n(Cc4ccccc4)c(=O)[nH]c3nc2cc1N` the figure was 12.6 µM (active); with `Cc1ccnc(-n2sc3ccccc3c2=O)n1`, 14.1 µM (active).
Turning to `CC(C)N(Cc1ccccc1)C(=O)COC(=O)c1cnccn1`, the Potency entry is “inactive”.
On the same count and under the same terms, with `O=c1[nH]cnc2c1c(-c1ccccc1)cn2-c1ccc(F)cc1` the entry was “inactive”.
Consider `CC1=C/C(=N\S(=O)(=O)c2ccccc2)C(C(C)C)=CC1=O`, for which the Potency result was “inactive”.
Still for that read-out and setting: the value for `N=C1C(c2nc3ccccc3s2)=C(O)CN1NC(=O)c1ccc([N+](=O)[O-])cc1` was “inactive”; that for `Cc1ccc(NC(=O)CN2CCCCC2)c2c1CC(C)(C)O2` was “inactive”; that for `COC(=O)c1sc(=S)n(-c2ccccc2)c1N` was “inactive”.
Same read-out and setting: with `CCOC(=O)c1ccc(NC(=O)CSc2nnc(COc3ccccc3OC)n2C)cc1` the entry was “inactive”; with `CSC(=S)N/N=C/c1c[nH]c2ccccc12`, “inactive”; with `CN(C)/C(CN1CCCCC1)=C1\N=C(c2ccccc2)OC1=O`, “inactive”.
As for `CCOC(=O)C1=C(C)c2ccccc2OC1(C)C(=O)OCC` (centres undefined), the Potency entry was “inactive”.
Consider `S=C(Nc1cccc(Br)c1)N1CCn2cccc2C1c1cccnc1` (centres undefined), for which the Potency result is “inactive”.
For the compound `CCOC(=O)N/N=C/c1cn(Cc2ccccc2Cl)c2ccccc12`, the Potency entry was “inactive”.
The same measure, in the same setting: with `O=[N+]([O-])c1c(NCCO)cc(Sc2nc3ccccc3s2)c2nonc12` the figure was 8.91 µM (active); with `CC(C)[C@@H]1NC(=O)[C@H](Cc2ccccc2)NC(=O)[C@@H](CC(=O)O)NC(=O)CNC(=O)[C@H](CCCNC(=N)N)NC1=O`, “inactive”; with `COc1ncnc2c1N=C1CC(C)(C)CC(N)=C1S2`, 25.1 µM (active).
Same read-out and setting: with `N#Cc1ccccc1CN1C(=O)S/C(=C/c2cccn2-c2cccc(C(=O)O)c2)C1=O` the entry was “inactive”.
Consider `O=C(C1=C[C@H](C2CC2)C[C@H](OCc2ccc(CO)cc2)O1)N1CCN(Cc2ccccc2)CC1`, for which the Potency result was “inactive”.
Same read-out and setting: with `O=c1[nH]c2c(c(=O)n1Cc1ccccc1)CCC2` the entry was “inactive”.
The same measure, in the same setting: the value for `O=P(O)(O)OC[C@H](O)CO` was “inactive”; that for `CCOC(=O)Nc1ccccc1N1C(=O)c2ccccc2C1=O` was “inactive”.
Still for that read-out and setting: the value for `CN(c1ccccc1)S(=O)(=O)c1cc(C(=O)Nc2nc3ccccc3[nH]2)ccc1Cl` was “inactive”.
For the compound `CN1CCN(/N=C2/C(=O)Nc3ccc([N+](=O)[O-])cc32)CC1`, the Potency entry was “inactive”.
On the same count and under the same terms, the value for `CC(C)=CCN1CCC2(CCc3ccccc32)CC1` was “inactive”.

The values are drawn from PubChem BioAssay AID880 (National Center for Advancing Translational Sciences (NCATS), 2007).
